# Measurements as given in PubChem BioAssay (NCATS).
# Where “and” joins values, the source holds several entries; their conditions need not be identical. Equal values may be shown once. Results filed as inconclusive are left out. Entries that show only a call come without a potency. A number with no mark means an inactive call. Calls of active or inactive are those of the source. The call rests on the fitted dose curve; in most records, active means well fitted curve in the direction sought with a large enough effect; inconclusive means small, poorly fitted or top-dose-only effect, or another doubt; inactive means no such curve, though single readings can be large; an effect the other way counts as inactive or inconclusive.
# Tests used:
# [1] = tested on: TAB165; assay: qHTS profiling for inhibitors of Plasmodium falciparum proliferation (AID 504749); further: nearly all actives have a fitted effect of over 60% in size; further: potency means the concentration at half of the fitted maximal effect; conditions: P. falciparum in erythrocytes, SYBR Green DNA, 72 h; series mostly up to 28.7 µM
# In short: (§1)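 Parasite proliferation within erythrocytes, 72 h exposure. Endpoint: SYBR Green I fluorescence after overnight lysis at room temperature. Controls: 0.29 uM artemisinin, DMSO.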
# [2] = tested on: W2; assay: as above; conditions: P. falciparum in erythrocytes, SYBR Green DNA, 72 h; series mostly up to 28.7 µM
# In short: as §1
# [3] = tested on: HEK293; assay: Cytotoxic Profiling of Annotated Libraries Using Quantitative High-Throughput Screening (AID 1296008); conditions: Five cell lines viability, CellTiter-Glo ATP luminescence, 48-72 h; max response: hits give low values; further: nearly all actives have a fitted effect of over 60% in size; further: potency means the concentration at half of the fitted maximal effect
# In short: (§2)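 Compounds were pin-transferred onto cells and incubated 48 or 72 hr at 37 degree Celsius, 95% humidity. CellTiter-Glo was added, plates sat 10 min at room temperature, then ATP-coupled luminescence was imaged as the viability read-out.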
# [4] = tested on: KB-3-1; assay: as above; conditions: Five cell lines viability, CellTiter-Glo ATP luminescence, 48-72 h; max response: hits give low values
# In short: as §2
# [5] = tested on: MCC-13; assay: qHTS assay to identify novel small-molecules to repurpose for Merkel cell carcinoma treatment (AID 1296009); conditions: MCC and control cell lines, CellTiter-Glo viability, 72 h; series mostly up to 46 µM; further: nearly all actives have a fitted effect of over 60% in size
# In short: (§3)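 qHTS format: cells treated with library compounds in DMSO across 8 (NPC) or 11 (MIPE) concentrations. Readout after 72 hr at 37 degree celsius was CellTiter-Glo luminescence.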
# [6] = tested on: MKL-1; assay: as above; conditions: MCC and control cell lines, CellTiter-Glo viability, 72 h; series mostly up to 46 µM
# In short: as §3
# [7] = tested on: MKL-2; assay: as above; conditions: MCC and control cell lines, CellTiter-Glo viability, 72 h; series mostly up to 46 µM
# In short: as §3
# [8] = tested on: UISO; assay: as above; conditions: MCC and control cell lines, CellTiter-Glo viability, 72 h; series mostly up to 46 µM
# In short: as §3
# [9] = tested on: WaGa; assay: as above; conditions: MCC and control cell lines, CellTiter-Glo viability, 72 h; series mostly up to 46 µM
# In short: as §3
# [10] = tested on: CRL-7250; assay: as above; conditions: MCC and control cell lines, CellTiter-Glo viability, 72 h
# In short: as §3
# [11] = tested on: C33A; assay: Primary qHTS to identify gynecologic anti-cancer compounds using libraries of approved drugs and bioactive compounds (AID 1345084); conditions: Gynecologic cancer cell panel viability, ATPlite luminescence, 48 h; series mostly up to 57.5 µM; further: nearly all actives have a fitted effect of over 55% in size
# In short: (§4)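 Five-concentration response, 48 h; readout is ATP-driven luciferase luminescence.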
# [12] = tested on: CAOV3; assay: as above; conditions: Gynecologic cancer cell panel viability, ATPlite luminescence, 48 h; series mostly up to 57.5 µM
# In short: as §4
# [13] = tested on: CASKI; assay: as above; conditions: Gynecologic cancer cell panel viability, ATPlite luminescence, 48 h; series mostly up to 57.5 µM
# In short: as §4
# [14] = at 44.8 µM (top of the series) unless noted
smiles,measurement,setting,value
C[C@]12CC[C@@H]3c4ccc(OC(=O)N(CCCl)CCCl)cc4CC[C@H]3[C@@H]1CC[C@@H]2O,Potency,[1],inactive
same,Potency,[2],inactive
same,Potency,[3],29.9 µM (active)
same,max response,[4],-1.74%
same,outcome,[5],inactive
same,Potency,[6],inactive
same,Potency,[7],inactive
same,Potency,[8],inactive
same,Potency,[9],inactive
CCCC(C)(COC(N)=O)COC(N)=O,Potency,[1],inactive
same,max response,[4],1.51%
CCCCCCn1c(=O)c2c(ncn2C)n(C)c1=O,outcome,[10]; [14],inactive
O=C1Nc2ccc(Cl)cc2C(c2ccccc2)=NC1O (stereo unspecified),Potency,[1],inactive
same,Potency,[2],inactive
same,max response,[4],-4.67% and -16.2%
CN=C1CN(O)C(c2ccccc2)=c2cc(Cl)ccc2=N1,max response,[4],-12.7% and 2.13%
Cc1nnc2n1-c1ccc(Cl)cc1C(c1ccccc1Cl)=NC2,max response,[4],1.66%
C[C@@H]1C[C@H]2[C@@H]3C[C@H](F)C4=CC(=O)C=C[C@]4(C)[C@@]3(F)[C@@H](O)C[C@]2(C)[C@@]1(O)C(=O)CO,outcome,[10]; [14],inactive
Cc1cccc(C)c1NC(=O)CN1CCCCCC1,outcome,[10]; [14],inactive
CN1C[C@H](C(=O)N[C@]2(C)O[C@@]3(O)[C@@H]4CCCN4C(=O)[C@H](Cc4ccccc4)N3C2=O)C=C2c3cccc4[nH]cc(c34)C[C@H]21,Potency,[1],447 nM (active)
same,Potency,[2],53.6 nM (active)
same,max response,[4],-3.72%
CC(C)[C@H]1C(=O)N2CCC[C@H]2[C@]2(O)O[C@](NC(=O)[C@@H]3C[C@@H]4c5cccc6[nH]cc(c56)C[C@H]4N(C)C3)(C(C)C)C(=O)N12,max response,[4],22.9%
O=C1NCC2(CCN(CCc3ccccc3)CC2)O1,outcome,[10]; [14],inactive
Nc1ccn(C[C@@H](CO)OCP(=O)(O)O)c(=O)n1,max response,[4],-9.56%
OC[C@H]1O[C@@H]2O[C@H]3[C@H](O)[C@@H](O)[C@@H](O[C@H]4[C@H](O)[C@@H](O)[C@@H](O[C@H]5[C@H](O)[C@@H](O)[C@@H](O[C@H]6[C@H](O)[C@@H](O)[C@@H](O[C@H]7[C@H](O)[C@@H](O)[C@@H](O[C@H]8[C@H](O)[C@@H](O)[C@@H](O[C@H]1[C@H](O)[C@H]2O)O[C@@H]8CO)O[C@@H]7CO)O[C@@H]6CO)O[C@@H]5CO)O[C@@H]4CO)O[C@@H]3CO,outcome,[10]; [14],inactive
CNNCc1ccc(C(=O)NC(C)C)cc1,outcome,[10]; [14],inactive
OC[C@H]1O[C@H](O[C@]2(CCl)O[C@H](CCl)[C@@H](O)[C@@H]2O)[C@H](O)[C@@H](O)[C@H]1Cl,outcome,[10]; [14],inactive
Nc1ccc(S(=O)(=O)Nc2ccnn2-c2ccccc2)cc1,outcome,[10]; at 17.4 µM (top of the series),inactive
same,outcome,[10]; at 44.8 µM (top of the series),inactive
Cc1cc(CC(=O)O)c(C)n1-c1ccc(Cl)cc1,outcome,[10]; [14],inactive
COc1cc2nc(Cl)nc(N)c2cc1OC,outcome,[10]; [14],inactive
CCN1CCCC1CNC(=O)c1cc(S(=O)(=O)CC)c(N)cc1OC (stereo unspecified),outcome,[10]; [14],inactive
NNC(=O)c1ccncc1,outcome,[10]; [14],inactive
O=C(O)Cc1ccc(OCCNC[C@H](O)c2ccccc2)cc1,outcome,[10]; [14],inactive
S=P(N1CC1)(N1CC1)N1CC1,outcome,[10]; [14],inactive [at 92 µM]
CCO/C([O-])=N/c1c[n+](N2CCOCC2)no1,outcome,[10]; [14],inactive
O=[N+]([O-])c1cncn1CCN1CCOCC1,outcome,[10]; [14],inactive
C[C@]12CC[C@H]3[C@@H](CC[C@@]45O[C@H]4C(O)=C(C#N)C[C@]35C)[C@H]1CC[C@H]2O,Potency,[11],inactive
same,outcome,[12],inactive
same,outcome,[13],inactive
C=CCN1C[C@H](C(=O)N(CCCN(C)C)C(=O)NCC)C[C@@H]2c3cccc4[nH]cc(c34)C[C@H]21,outcome,[10]; [14],inactive
COc1ccc(C(=O)c2ccccc2O)c(O)c1,outcome,[10]; [14],inactive
Cc1c(C)c2c(c(C)c1O)CCC(C)(COc1ccc(CC3SC(=O)NC3=O)cc1)O2 (stereo unspecified),outcome,[10]; [14],inactive
Cc1onc(-c2ccccc2)c1-c1ccc(S(N)(=O)=O)cc1,outcome,[10]; [14],inactive
CCN(CC)CC#CCOC(=O)C(O)(c1ccccc1)C1CCCCC1 (stereo unspecified),outcome,[10]; [14],inactive
COCCCOc1ccnc(CS(=O)c2nc3ccccc3[nH]2)c1C (stereo unspecified),outcome,[10]; [14],inactive
CN1C(=O)C(O)N=C(c2ccccc2)c2cc(Cl)ccc21 (stereo unspecified),Potency,[1],inactive
same,Potency,[2],inactive
CS(=O)(=O)c1ccc([C@@H](O)[C@@H](CO)NC(=O)C(Cl)Cl)cc1,outcome,[10]; [14],inactive
NC(N)=NS(=O)(=O)c1ccc(N)cc1,outcome,[10]; [14],inactive
CC(C)(C)c1ccc(O)cc1,Potency,[11],inactive
same,outcome,[12],inactive
same,outcome,[13],inactive
CCCNC(C)C(=O)Nc1c(C)csc1C(=O)OC (stereo unspecified),outcome,[10]; [14],inactive
Cc1ccc(C(C)C)c(O)c1,outcome,[10]; [14],inactive
O=C(O)Cc1cccc2ccccc12,outcome,[10]; at 44.8 µM (top of the series),inactive
same,outcome,[10]; at 92 µM (top of the series),inactive
CCC1=C(C)CN(C(=O)NCCc2ccc(S(=O)(=O)NC(=O)NC3CCC(C)CC3)cc2)C1=O (stereo unspecified),outcome,[10]; [14],inactive
O=c1cc[nH]c(=O)[nH]1,outcome,[10]; [14],inactive
CCCCOC(=O)c1ccc(N)cc1,outcome,[10]; [14],inactive
O=C(COCCOCCOCC(=O)Nc1c(I)cc(I)c(C(=O)O)c1I)Nc1c(I)cc(I)c(C(=O)O)c1I,outcome,[10]; [14],inactive
O=C(CO)[C@@H](O)[C@H](O)[C@@H](O)CO,outcome,[10]; [14],inactive
NC1CCN(c2nc3c(cc2F)c(=O)c(C(=O)O)cn3-c2ccc(F)cc2F)C1 (stereo unspecified),outcome,[10]; [14],inactive
CC(C)c1ccc2oc3nc(N)c(C(=O)O)cc3c(=O)c2c1,outcome,[10]; [14],inactive
C[C@@H](N)[C@@H](O)c1ccccc1,Potency,[11],inactive
same,outcome,[13],inactive
CCn1cc(C(=O)O)c(=O)c2cc(F)c(N3CCNC(C)C3)c(F)c21 (stereo unspecified),outcome,[10]; [14],inactive
O=P(O)(O)C(O)(Cn1ccnc1)P(=O)(O)O,outcome,[10]; [14],inactive [at 17.4 µM]
NC(CS)C(=O)O (stereo unspecified),outcome,[10]; [14],inactive
CC(C(=O)O)c1ccc2c(c1)[nH]c1ccc(Cl)cc12 (stereo unspecified),outcome,[10]; [14],inactive
